Hits are enriched below; roughly 1.2% of the tested compounds scored in any of these assays.
EPAC2 ag – qHTS for Agonist of cAMP-regulated guanine nucleotide exchange factor 4 (EPAC2): primary screen; EPAC2 activation, biochemical qHTS; response scale: 100% = 6.5 mM cAMP response; Potency, µM (highest dose often 154 µM), actives largely listed as activators; actives 0.079% (n = 360,000); AID 720711, 2013; also: nearly all actives have a fitted effect of over 50% in size
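Compounds were titrated in qHTS against a Rap1B-BODIPY-GDP (250 nM) complex with EPAC2 (100 nM) and GDP (50 uM). BODIPY-GDP release tracked at 480/540 nm over 30 min at room temperature, normalized to 6.5 mM cAMP.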
VDR inhibitor – Inhibitors of the vitamin D receptor (VDR): qHTS | Potency, µM, most hits filed as inhibitors | actives 0.93% (n = 400,000) | VDR-SRC2-3 peptide fluorescence polarization, 2 h | AID 504847, 2011 | Vitamin D3 receptor (Homo sapiens), P11473
Target sequence (P11473 whole entry, looked up): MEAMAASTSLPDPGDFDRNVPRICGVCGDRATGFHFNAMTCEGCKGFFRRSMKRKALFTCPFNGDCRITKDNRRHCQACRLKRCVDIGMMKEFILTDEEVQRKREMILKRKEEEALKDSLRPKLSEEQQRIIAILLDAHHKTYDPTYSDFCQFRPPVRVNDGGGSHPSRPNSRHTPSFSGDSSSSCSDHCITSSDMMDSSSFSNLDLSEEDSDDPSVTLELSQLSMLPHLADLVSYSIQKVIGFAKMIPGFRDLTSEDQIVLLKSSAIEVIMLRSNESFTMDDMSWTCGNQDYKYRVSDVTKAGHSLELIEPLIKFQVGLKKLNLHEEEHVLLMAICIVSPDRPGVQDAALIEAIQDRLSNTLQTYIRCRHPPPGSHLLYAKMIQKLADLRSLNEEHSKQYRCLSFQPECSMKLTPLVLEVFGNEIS
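Compounds are added to VDR with labelled SRC2-3 coactivator peptide and held 2 h at room temperature. Inhibition of the VDR–peptide interaction is then read as a change in fluorescence polarization.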
EPAC1 ag – qHTS for Agonist of cAMP-regulated guanine nucleotide exchange factor 3 (EPAC1): primary screen. EPAC1 agonist qHTS, biochemical assay; response scale: 100% = response to 6.5 mM cAMP. actives 0.073% (n = 360,000). AID 720707, 2013. Potency, µM (highest dose often 154 µM), actives largely listed as activators. Rap guanine nucleotide exchange factor 3 (Homo sapiens), O95398; also: nearly all actives have a fitted effect of over 60% in size
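Read-out is the fluorescence drop as BODIPY-GDP leaves Rap1B (480 nm excitation, 540 nm emission), recorded every 5 minutes over 30 minutes. Reactions held 100 nM EPAC1, 250 nM Rap1B–BODIPY-GDP and 50 uM GDP, with 6.5 mM cAMP setting full activation.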
EPAC2 antagonist – qHTS for Antagonist of cAMP-regulated guanine nucleotide exchange factor 2 (EPAC2): primary screen; Rap guanine nucleotide exchange factor 4 (Homo sapiens), Q8WZA2; EPAC2 GEF exchange of Rap1B-BODIPY-GDP, fluorescence; Potency, µM (top dose mostly 114 µM), most hits filed as inhibitors; actives 0.18% (n = 360,000); AID 720708, 2013; also: nearly all actives have a fitted effect of over 45% in size
EPAC1 antag – qHTS for Antagonist of cAMP-regulated guanine nucleotide exchange factor 3 (EPAC1): primary screen; Potency, µM (highest dose often 115 µM), most hits filed as inhibitors; Rap guanine nucleotide exchange factor 3 (Homo sapiens), O95398; actives 0.14% (n = 360,000); EPAC1 GEF assay, Rap1b-BODIPY-GDP exchange fluorescence; also: nearly all actives have a fitted effect of over 50% in size
USP1-UAF1 inh – Inhibitors of USP1/UAF1: Primary Screen; Ubiquitin carboxyl-terminal hydrolase 1 (Homo sapiens), O94782; recombinant USP1/UAF1, Ub-Rhodamine cleavage fluorescence; Potency, µM (highest dose often 57.1 µM), usual class: inhibitors; actives 0.23% (n = 390,000); AID 743255, 2014; also: nearly all actives have a fitted effect of over 60% in size
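Step one: compound is pinned into 1nM USP1/UAF1 in HEPES pH 7.8 buffer with TCEP. Step two: 15 min room-temperature incubation. Step three: Ub-Rho (150nM final) starts cleavage, tracked by fluorescence over six one-minute reads.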
VDR confirm – qHTS for Inhibitors of the vitamin D receptor (VDR): Hit Validation in Primary Screen; shares compounds with VDR inhibitor; VDR-coactivator inhibition assay, qHTS confirmation; Potency, µM, hits mostly inhibitors; actives 89% (n = 840); AID 602199, 2012
VDR FP – qHTS for Inhibitors of the vitamin D receptor (VDR): Hit Validation using a Fluorescein Assay; shares compounds with VDR inhibitor; AID 602200, 2012; Potency, µM (titrated, usually from 57.1 µM), actives largely listed as inhibitors; VDR-coactivator binding, fluorescein fluorescence polarization; actives 48% (n = 840)
VDR bla reporter – qHTS for Inhibitors of the vitamin D receptor (VDR): Hit Validation using a Beta-Lactamase Assay. Potency, µM (highest dose often 46.1 µM), most hits filed as inhibitors. shares compounds with VDR inhibitor. VDR beta-lactamase reporter cells, FRET ratio; cells co-treated with VDR agonist LG190178. actives 23% (n = 840)
VDR cytotox – qHTS for Inhibitors of the vitamin D receptor (VDR): Hit Validation using a Cytotoxicity Assay; cytotoxicity counter-screen, cell viability, qHTS; shares compounds with VDR inhibitor; AID 602204, 2012; actives 18% (n = 840); Potency, µM (highest dose often 48.3 µM), hits mostly cytotoxic; also: nearly all actives have a fitted effect of over 75% in size
Each line names hits and unclear results; the compound was inactive in the other large screens (follow-up assays come after a bar, where shown). Calls follow the shape of the dose curve; as a rule, active = well fitted curve in the direction sought with a large enough effect; inconclusive = small, poorly fitted or top-dose-only effect, or another doubt; inactive = no such curve, though single readings can be large; an effect the other way counts as inactive or inconclusive.

O=C1ON=C(c2ccccc2)/C1=C/c1cccnc1	none
COCCCNC(=O)c1ccc2c3c(onc13)-c1ccccc1C2=O	EPAC2 ag 100µM, VDR inhibitor 35µM, EPAC1 ag 79µM, EPAC1 antag inconclusive, USP1-UAF1 inh 20µM | VDR confirm 3.8 | VDR FP inconclusive | VDR bla reporter inconclusive | VDR cytotox inconclusive
CCC(=O)Nc1cccc(C(=O)/C=C/c2cc(Br)ccc2OC)c1	VDR inhibitor inconclusive, EPAC1 antag inconclusive | VDR confirm 8.91 | VDR FP 14.1µM | VDR bla reporter 4.61µM | VDR cytotox inconclusive
O=S(=O)(c1ccc(F)cc1F)N1CCN(c2nc(-c3cccs3)nc3ccccc23)CC1	none (no result: EPAC2 ag, EPAC1 ag, EPAC2 antagonist, EPAC1 antag, USP1-UAF1 inh)
NC(=O)N/N=C/c1ccccc1OC(=O)c1cc2ccccc2oc1=O	none
CCOC(=O)C1=C(C)N=C2SC(C(=O)OC)=CC(=O)N2C1c1cccc(OC)c1 (stereo unspecified)	none
O=C(CSc1nc2ccccc2n1CC(=O)N1CCCCC1)N1CCCCC1	none
Cc1ccc(/C(O)=C2/C(=O)C(=O)OC2c2ccc(Cl)cc2)cc1 (stereo unspecified)	VDR inhibitor inconclusive, EPAC1 antag inconclusive | VDR confirm 11 | VDR FP 10µM | VDR bla reporter inactive | VDR cytotox inactive
O=C(CCCCCN1CCN(c2ccccc2-c2ccccc2)CC1)NC1CCCc2ccccc21 (stereo unspecified)	none (no result: EPAC2 ag, EPAC1 ag, EPAC2 antagonist, EPAC1 antag, USP1-UAF1 inh)
CCOC(=O)/C(C#N)=C1\C(=O)N(Cc2ccccc2)c2ccccc21	VDR inhibitor 28.2µM | VDR confirm 6.7 | VDR FP inconclusive | VDR bla reporter inactive | VDR cytotox inactive
O=C(Oc1ccccc1/C=C\C(=O)c1cc2ccccc2o1)c1cccc(F)c1	VDR inhibitor 28µM, EPAC1 antag inconclusive | VDR confirm 11 | VDR FP inconclusive | VDR bla reporter inconclusive | VDR cytotox inconclusive
COc1cc2c3nnc(-c4ccc(F)cc4)c-3cn(Cc3cccc(F)c3)c2cc1OC	EPAC1 antag inconclusive, USP1-UAF1 inh inconclusive
N#Cc1c(Nc2ccc(Cl)cc2)s[nH]c1=O	VDR inhibitor 10µM | VDR confirm 7.5 | VDR FP inconclusive | VDR bla reporter inactive | VDR cytotox inactive
O=C(/C(=C/c1ccncc1)n1ccnc1)c1ccc(Cl)cc1Cl	VDR inhibitor 79.4µM | VDR confirm 12.6 | VDR FP 12.6µM | VDR bla reporter inactive | VDR cytotox inactive
Cc1cccc(C)c1NS(=O)(=O)c1ccc2c(c1)[C@H]1C=CC[C@H]1[C@@H](c1ccc(Cl)cc1)N2	none (no result: EPAC2 ag, EPAC1 ag, EPAC2 antagonist, EPAC1 antag)
CCn1c2ccccc2c2cc(NC(=O)c3cc(C)on3)ccc21	none
O=C(CCN1CCN(c2ccccc2F)CC1)c1ccc(Br)cc1	VDR inhibitor 18µM | VDR confirm 17 | VDR FP inconclusive | VDR bla reporter inconclusive | VDR cytotox inconclusive
COc1ccc(S(=O)(=O)Nc2cc3c(cc2NCc2ccccc2)n(C)c(=O)n3C)cc1OC	none (no result: EPAC2 ag, EPAC1 ag, EPAC2 antagonist, EPAC1 antag)
COc1ccc(C(C2C(=O)CC(C)(C)CC2=O)C2C(=O)CC(C)(C)CC2=O)cc1COCC(F)(F)F	VDR inhibitor 20µM | VDR confirm 6 | VDR FP inconclusive | VDR bla reporter inactive | VDR cytotox inactive
O=C(Nc1cc2ccc(O)cc2oc1=O)c1ccccc1	none (no result: EPAC2 ag, EPAC1 ag, EPAC2 antagonist, EPAC1 antag)
